Measurements published in PubChem BioAssay (EPA / NIEHS).
Active and inactive are the calls of the source. How the source made its calls, unless noted: active means hit-call score of the fitted dose curve at least 0.9, where 1 is the maximum; inactive means score below 0.9.

Tests used:
[1] = read-out: Phosphatase and tensin (PTEN), PTEN (gene 5728); test: LTEA_HepaRG_PTEN: Life Technologies and Expression Analysis (LTEA) Assay for Phosphatase and tensin (PTEN) using HepaRG (AID 2283523); conditions: mRNA level, 48 h; actives raise or lower the signal
Outline: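 HepaRG, 48 h exposure, 8-pt half-log series from 100 uM top, 0.5% DMSO vehicle, duplicates. Readout: Fluidigm qRT-PCR of PTEN transcript; housekeeping normalization (ACTB, GAPDH, POLR2A). Gain or loss fitted relative to DMSO baseline.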

[2] = read-out: solute carrier (SLC22A1), SLC22A1 (gene 6580); test: LTEA_HepaRG_SLC22A1: Life Technologies and Expression Analysis (LTEA) Assay for solute carrier (SLC22A1) using HepaRG (AID 2283524); conditions: mRNA level, 48 h; actives raise or lower the signal
Outline: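 qRT-PCR readout (TaqMan, Fluidigm arrays) of SLC22A1 transcript, normalized to three housekeeping genes; bidirectional curve fit relative to 0.5% DMSO vehicle. Differentiated human HepaRG cells, 48 h chemical exposure, top concentration 100 uM, half-log steps, eight points.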

[3] = read-out: Pyruvate Dehydrogenase Kinase 4 (PDK4), PDK4 (gene 5166); test: LTEA_HepaRG_PDK4: Life Technologies and Expression Analysis (LTEA) Assay for Pyruvate Dehydrogenase Kinase 4 (PDK4) using HepaRG (AID 2283525); conditions: mRNA level, 48 h; actives raise or lower the signal
Outline: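 HepaRG (human liver line), 48 h chemical exposure, 8-pt half-log CRC top 100 uM, 0.5% DMSO vehicle, duplicates. Readout: TaqMan qRT-PCR of PDK4 mRNA, housekeeping-normalized; gain/loss fit relative to DMSO baseline.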

[4] = read-out: NAD(P)H dehydrogenase [quinone] 1 (NQO1), NQO1 (gene 1728); test: LTEA_HepaRG_NQO1: Life Technologies and Expression Analysis (LTEA) Assay for NAD(P)H dehydrogenase [quinone] 1 (NQO1) using HepaRG (AID 2283526); conditions: mRNA level, 48 h; actives raise or lower the signal
Outline: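 NQO1 transcript induction or loss measured by TaqMan qRT-PCR, referenced to three housekeeping genes and fitted bidirectionally against 0.5% DMSO. HepaRG cultures exposed 48 h, duplicate, eight-point half-log series, top 100 uM.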

[5] = read-out: Nuclear factor erythroid 2-related factor 2 (Homo sapiens) (UniProt Q16236); test: LTEA_HepaRG_NFE2L2: Life Technologies and Expression Analysis (LTEA) Assay for Nuclear factor erythroid 2-related factor 2 (NFE2L2) Transcription Factor using HepaRG (AID 2283527); conditions: mRNA level, 48 h; actives raise or lower the signal;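 further: TaqMan qRT-PCR transcript level normalised to ACTB GAPDH and POLR2A housekeeping genes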
Outline: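 HepaRG, 48 h dosing, 8-pt half-log series from 100 uM in 0.5% DMSO, duplicates. Read-out: NFE2L2 mRNA by qRT-PCR (ACTB/GAPDH/POLR2A normalization). Bidirectional curve fit vs DMSO baseline.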

[6] = read-out: succinate dehydrogenase complex iron sulfur subunit B (SDHB), SDHB (gene 6390); test: LTEA_HepaRG_SDHB: Life Technologies and Expression Analysis (LTEA) Assay for succinate dehydrogenase complex iron sulfur subunit B (SDHB) using HepaRG (AID 2283528); conditions: mRNA level, 48 h; actives raise or lower the signal
Outline: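 HepaRG, 48 h exposure, 8-pt half-log series from 100 uM in 0.5% DMSO, duplicates. Readout: SDHB mRNA by Fluidigm qRT-PCR vs housekeeping genes; bidirectional fit relative to DMSO.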

[7] = read-out: Signal transducer and activator of transcription 3 (Homo sapiens) (UniProt P40763); test: LTEA_HepaRG_STAT3: Life Technologies and Expression Analysis (LTEA) Assay for Signal transducer and activator of transcription (STAT3) using HepaRG (AID 2283529); conditions: mRNA level, 48 h; actives raise or lower the signal
Outline: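 HepaRG, 48 h exposure, 8-pt half-log series (top 100 uM), 0.5% DMSO vehicle, duplicates. Readout: STAT3 transcript by Fluidigm qRT-PCR, housekeeping-normalized; bidirectional fit vs DMSO baseline.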

[8] = read-out: solute carrier (SLCO1B1), SLCO1B1 (gene 10599); test: LTEA_HepaRG_SLCO1B1: Life Technologies and Expression Analysis (LTEA) Assay for solute carrier (SLCO1B1) using HepaRG (AID 2283530); conditions: mRNA level, 48 h; actives raise or lower the signal
Outline: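 HepaRG, serum-free induction medium, 48 h dosing, 8-pt half-log from 100 uM, 0.5% DMSO vehicle, duplicates. Readout: SLCO1B1 mRNA, qRT-PCR, ACTB/GAPDH/POLR2A normalization; up or down fit vs DMSO.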

[9] = read-out: sulfotransferase 2A1 (SULT2A1), SULT2A1 (gene 6822); test: LTEA_HepaRG_SULT2A1: Life Technologies and Expression Analysis (LTEA) Assay for sulfotransferase 2A1 (SULT2A1) using HepaRG (AID 2283531); conditions: mRNA level, 48 h; actives raise or lower the signal
Outline: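 Transcript levels of SULT2A1, quantified by qRT-PCR and normalized to three housekeeping genes, serve as the readout. Human HepaRG cultures receive test chemicals for 48 h at up to 100 uM in half-log steps, with 0.5% DMSO vehicle.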

[10] = read-out: Transforming Growth Factor (TGFA), TGFA (gene 7039); test: LTEA_HepaRG_TGFA: Life Technologies and Expression Analysis (LTEA) Assay for Transforming Growth Factor (TGFA) using HepaRG (AID 2283532); conditions: mRNA level, 48 h; actives raise or lower the signal
Outline: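 qRT-PCR read-out of TGFA transcript, normalized to three housekeeping genes, fitted bidirectionally against 0.5% DMSO baseline. Human HepaRG cultures received chemicals for 48 h at eight half-log concentrations, top 100 uM.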

[11] = read-out: Transforming Growth Factor (TGFB1), TGFB1 (gene 7040); test: LTEA_HepaRG_TGFB1: Life Technologies and Expression Analysis (LTEA) Assay for Transforming Growth Factor (TGFB1) Transporter using HepaRG (AID 2283533); conditions: mRNA level, 48 h; actives raise or lower the signal
Outline: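 HepaRG, 48 h post-plating, switched to serum-free induction medium; chemicals 100 uM top, half-log, 8 pts, 0.5% DMSO, dup; 48 h exposure; RNA → Fluidigm TaqMan qRT-PCR; norm ACTB/GAPDH/POLR2A; bidirectional fit vs DMSO.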

[12] = read-out: TIMP1, TIMP1 (gene 7076); test: LTEA_HepaRG_TIMP1: Life Technologies and Expression Analysis (LTEA) Assay for TIMP1 using HepaRG (AID 2283534); conditions: mRNA level, 48 h; actives raise or lower the signal
Outline: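 Readout is TIMP1 mRNA level measured by qRT-PCR and normalized to three housekeeping genes. Human HepaRG cells were treated for 48 h in duplicate at eight concentrations up to 100 uM (0.5% DMSO); gain or loss fitted against DMSO.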

[13] = read-out: Tumor necrosis factor receptor 1 (TNFRSF1A), TNFRSF1A (gene 7132); test: LTEA_HepaRG_TNFRSF1A: Life Technologies and Expression Analysis (LTEA) Assay for Tumor necrosis factor receptor 1 (TNFRSF1A) using HepaRG (AID 2283535); conditions: mRNA level, 48 h; actives raise or lower the signal
Outline: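 Read-out is TNFRSF1A transcript level by TaqMan qRT-PCR, normalized to three housekeeping genes, scored as gain or loss of signal versus 0.5% DMSO. Human HepaRG cells received test chemicals for 48 h at up to 100 uM (half-log series).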

[14] = read-out: Thyroid Hormone Responsive (THRSP), THRSP (gene 7069); test: LTEA_HepaRG_THRSP: Life Technologies and Expression Analysis (LTEA) Assay for Thyroid Hormone Responsive (THRSP) using HepaRG (AID 2283536); conditions: mRNA level, 48 h; actives raise or lower the signal
Outline: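 qRT-PCR read-out (Fluidigm TaqMan), housekeeping-normalized (ACTB/GAPDH/POLR2A). HepaRG, 48 h chemical exposure, 8-pt half-log series from 100 uM in 0.5% DMSO, duplicates. Bidirectional curve fit vs 0.5% DMSO baseline.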

[15] = read-out: Cellular tumor antigen p53 (Homo sapiens) (UniProt P04637); test: LTEA_HepaRG_TP53: Life Technologies and Expression Analysis (LTEA) Assay for Tumor Protein P53 (TP53) using HepaRG (AID 2283537); conditions: mRNA level, 48 h; actives raise or lower the signal
Outline: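 HepaRG, 48 h exposure, top 100 uM, half-log 8-point, 0.5% DMSO vehicle, duplicates. Read: TP53 mRNA by TaqMan qRT-PCR, normalised to ACTB/GAPDH/POLR2A; bidirectional fit vs DMSO.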

[16] = read-out: UDP glucuronosyltransferase (UGT1A1), UGT1A1 (gene 54658); test: LTEA_HepaRG_UGT1A1: Life Technologies and Expression Analysis (LTEA) Assay for UDP glucuronosyltransferase (UGT1A1) using HepaRG (AID 2283538); conditions: mRNA level, 48 h; actives raise or lower the signal
Outline: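 UGT1A1 transcript level, measured by qRT-PCR with three housekeeping genes for normalization, after 48 h treatment of human HepaRG cells (0.5% DMSO, duplicates, up to 100 uM, half-log steps, 8 points). Curves fit both directions against DMSO baseline.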

[17] = read-out: UDP glucuronosyltransferase (UGT1A6), UGT1A6 (gene 54578); test: LTEA_HepaRG_UGT1A6: Life Technologies and Expression Analysis (LTEA) Assay for UDP glucuronosyltransferase (UGT1A6) using HepaRG (AID 2283539); conditions: mRNA level, 48 h; actives raise or lower the signal
Outline: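 HepaRG, 48 h post-plating switch to serum-free induction medium; chemical 48 h, 100 uM top, half-log x8, duplicate, 0.5% DMSO. Phenobarbital 1mM induction control. UGT1A6 mRNA by TaqMan qRT-PCR; gain/loss fit vs DMSO.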

[18] = read-out: X-box binding protein 1 (XBP1), XBP1 (gene 7494); test: LTEA_HepaRG_XBP1: Life Technologies and Expression Analysis (LTEA) Assay for X-box binding protein 1 (XBP1) using HepaRG (AID 2283540); conditions: mRNA level, 48 h; actives raise or lower the signal
Outline: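 Transcript levels of XBP1, measured by qRT-PCR and normalised to three housekeeping genes, were fitted bidirectionally relative to 0.5% DMSO controls. Human HepaRG cells received eight-point half-log dilutions from 100 uM for 48 h.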

[19] = LTEA_HepaRG_LDH_cytotoxicity: Cytotoxicity Assessment in the Life Technologies and Expression Analysis (LTEA) Assay (AID 2283563; active means hit-call score of the fitted dose curve at least 0.9, where 1 is the maximum)
Outline: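 Cells were thawed and plated for 48 h. Medium was then replaced with serum-free induction medium. Chemicals (8 half-log points, maximum 100 uM, 0.5% DMSO) were added in duplicate for 48 h, after which spent medium was assayed for LDH.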

[20] = Tanguay_ZF_120hpf_MORT_legacy: (Legacy) Oregon State University Tanguay Lab 120 Hour Post-fertilization zebrafish Assay for Mortality (AID 2283633; active means hit-call score of the fitted dose curve at least 0.9, where 1 is the maximum)
Outline: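 5D WT zebrafish, chorion removed 4 hpf; 1 embryo/well from 6 hpf; static exposure to 120 hpf, 28C, dark, sealed. Final DMSO 0.64%. Readout: binary mortality, brightfield, 24 + 120 hpf; DMSO as negative control.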

Measured: outcome

Chain of Nuclear factor erythroid 2-related factor 2 (Homo sapiens) (Q16236 whole entry, looked up): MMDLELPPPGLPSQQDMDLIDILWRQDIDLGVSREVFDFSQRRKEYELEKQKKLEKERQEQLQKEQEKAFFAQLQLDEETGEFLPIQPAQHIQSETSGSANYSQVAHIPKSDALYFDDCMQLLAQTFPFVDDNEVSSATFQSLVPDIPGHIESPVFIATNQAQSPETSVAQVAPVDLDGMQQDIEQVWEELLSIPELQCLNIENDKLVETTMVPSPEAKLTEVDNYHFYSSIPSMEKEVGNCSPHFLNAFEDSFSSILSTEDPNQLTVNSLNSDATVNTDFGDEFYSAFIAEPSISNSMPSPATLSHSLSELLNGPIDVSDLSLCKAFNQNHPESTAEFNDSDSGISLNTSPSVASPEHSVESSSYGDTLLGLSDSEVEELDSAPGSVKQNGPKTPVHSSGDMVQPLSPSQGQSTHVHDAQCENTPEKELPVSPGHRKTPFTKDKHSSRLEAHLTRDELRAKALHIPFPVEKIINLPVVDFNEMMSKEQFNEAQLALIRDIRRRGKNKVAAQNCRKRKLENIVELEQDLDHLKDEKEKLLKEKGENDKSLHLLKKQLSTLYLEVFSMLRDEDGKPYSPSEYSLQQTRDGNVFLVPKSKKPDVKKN
Chain of Cellular tumor antigen p53 (Homo sapiens) (P04637 whole entry, looked up): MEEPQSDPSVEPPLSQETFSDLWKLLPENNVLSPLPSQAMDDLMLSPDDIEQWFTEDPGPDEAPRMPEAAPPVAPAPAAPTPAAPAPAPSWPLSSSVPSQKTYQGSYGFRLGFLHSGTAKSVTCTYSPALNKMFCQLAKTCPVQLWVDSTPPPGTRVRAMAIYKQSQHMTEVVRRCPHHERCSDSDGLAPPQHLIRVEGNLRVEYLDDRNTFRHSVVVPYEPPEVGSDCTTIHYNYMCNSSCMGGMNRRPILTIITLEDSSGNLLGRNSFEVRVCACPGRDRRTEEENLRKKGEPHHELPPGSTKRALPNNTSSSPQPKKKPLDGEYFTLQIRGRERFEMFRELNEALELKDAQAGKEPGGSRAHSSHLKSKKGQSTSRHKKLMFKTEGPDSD
Chain of Signal transducer and activator of transcription 3 (Homo sapiens) (P40763 whole entry, looked up): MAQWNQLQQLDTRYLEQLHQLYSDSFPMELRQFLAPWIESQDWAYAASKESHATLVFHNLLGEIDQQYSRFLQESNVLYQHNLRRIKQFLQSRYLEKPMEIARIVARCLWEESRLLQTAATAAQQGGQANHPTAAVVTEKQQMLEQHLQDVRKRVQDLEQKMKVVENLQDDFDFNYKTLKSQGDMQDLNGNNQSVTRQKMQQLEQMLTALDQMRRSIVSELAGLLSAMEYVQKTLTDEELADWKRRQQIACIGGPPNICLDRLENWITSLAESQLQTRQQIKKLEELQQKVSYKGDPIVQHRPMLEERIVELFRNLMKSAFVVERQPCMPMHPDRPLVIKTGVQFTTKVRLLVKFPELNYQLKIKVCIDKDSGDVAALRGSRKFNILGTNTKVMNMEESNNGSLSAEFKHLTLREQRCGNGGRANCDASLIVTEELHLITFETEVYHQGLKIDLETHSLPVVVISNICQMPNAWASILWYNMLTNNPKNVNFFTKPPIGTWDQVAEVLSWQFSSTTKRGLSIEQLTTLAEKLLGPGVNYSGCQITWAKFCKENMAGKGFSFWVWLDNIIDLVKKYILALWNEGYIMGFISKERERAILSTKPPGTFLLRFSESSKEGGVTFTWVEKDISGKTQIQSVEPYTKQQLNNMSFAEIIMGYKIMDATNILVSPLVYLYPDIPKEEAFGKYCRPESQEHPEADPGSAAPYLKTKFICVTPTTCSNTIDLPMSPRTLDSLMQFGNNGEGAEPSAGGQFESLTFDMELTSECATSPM

O=C(CCl)c1ccccc1
inactive: all assays above

N#CCCCCC#N
inactive: all assays above

O=[N+]([O-])c1ccc(Cl)cc1
inactive: all assays above
